From PubChem BioAssay (NCI)
The panel holds about 83,000 compounds, 20% with a hit somewhere; the sample as a whole holds those more often.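 Note: values are percent growth. 100 is the growth of untreated cells, values between 100 and 0 indicate rising inhibition; between -100 and 0 indicates cell death.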 Values without a mark were called inactive. The source made the active and inactive calls. Rule for the calls: active = growth percent below 10; inactive = the rest.

What follows are compounds tested on MDA-MB-468 breast (assay: NCI-60 one-dose screen, 48 h (100 = growth as untreated, 0 = no growth, -100 = all killed)). Details: 10 µM unless noted.

Structure (SMILES)	growth
N#CC1C(=O)SC2c3ccccc3C(=O)c3ccccc3C12 (stereo not given)	89.4%
COc1ccc(C2c3ccccc3NC(=O)N2C2CCN(C)CC2)c(OC)c1 (stereo not given)	88.3%
Cc1cccc(N2CCN(C3=C(Cl)C(=O)c4ncccc4C3=O)CC2)c1	-66.6% (active)
COc1ccc(C2SCC(=O)N2NC(=O)c2ccc(NC(=O)c3ccccn3)cc2)cc1OC (stereo not given)	104%
O=C(Nc1cccc(-n2cc(-c3ccncc3)c(-c3ccc(O)c(Cl)c3)n2)c1)c1ccc(Cl)c(Cl)c1	68.9%
O=C(/C=C/c1ccc(Cl)c(Cl)c1)Nc1ncc(Cc2ccc(Cl)c(Cl)c2)s1	68.5%
NC(=O)NC1(C(=O)O)CCCC1	119%
CC1=C(C(=O)OC(C)C)C(c2ccc3c(c2)OCO3)NC(=S)N1 (stereo not given)	115%
COc1cc(Cn2c(-c3ccccc3)cc3c2-c2oncc2CC3)cc(OC)c1OC	-20.5% (active)
COc1ccc2nc(-c3c(-c4ccccc4)nc4ncccn34)[nH]c2c1	89.4%
Cc1cc(C)n(C(=O)c2sc(=S)n(-c3ccccc3)c2N=Nc2c(N)n[nH]c2N)n1	112%
O=[N+]([O-])c1cccc(-c2nc3sccn3c2-c2ccnc(NCCCNS(=O)(=O)c3ccc(F)cc3)n2)c1	-8.54% (active)
O=C(CC(C(=O)c1ccccc1)N1CCOCC1)c1ccccc1 (stereo not given)	101%
O=C(CCCC(=O)Nc1ccc(-n2nnc3cc(Cl)c(Cl)cc32)cc1)Nc1ccc(-n2nnc3cc(Cl)c(Cl)cc32)cc1	18.9%
Cc1cccc(NC(=O)N/C(N)=N/c2nc(C)c(C)s2)c1	14%
COc1ccc2c(O)c(/C=C3\N=Nc4nc(C)ccc43)oc2c1CC1CCNCC1	0.98% (active)
COC(=O)[C@]12CC[C@@H](C)[C@H](C)[C@@H]1C1=CC[C@@H]3[C@@]4(C)C(C=O)=C[C@@](C)(COC(C)=O)[C@@H]4C(=O)C[C@@]3(C)[C@]1(C)CC2	33.6%
O=C1C[C@H](c2ccccc2)[C@H](c2ccccc2)C1	99.2%
C[C@@H]1O[C@@H](O[C@H]2[C@@H](OC(=O)[C@]34CCC(C)(C)C[C@H]3C3=CC[C@@H]5[C@@]6(C)C[C@H](O)[C@H](O[C@@H]7O[C@H](CO)[C@@H](O)[C@H](O)[C@H]7O)[C@@](C)(CO)[C@@H]6CC[C@@]5(C)[C@]3(C)C[C@H]4O)OC[C@@H](O)[C@@H]2O)[C@H](O)[C@H](O[C@@H]2OC[C@@H](O)[C@H](O[C@@H]3OC[C@](O)(CO)[C@H]3O[C@@H]3OC[C@@H](O)[C@H](O)[C@H]3O)[C@H]2O)[C@H]1O[C@@H]1OC[C@](O)(CO)[C@H]1O	-24.2% (active)
O=C1CC23OC(C(O)c4ccccc4N12)C1C(c2ccccc2)=NOC13 (stereo not given)	40.9%
Cn1cc(-c2ncnc3ccc(-c4cnc(Cl)c(NS(C)(=O)=O)c4)cc23)c2ccccc21	-1.16% (active)
COc1ccc2c(c1)/C(=N/c1n[nH]c(=S)s1)C(=O)N2	17.1%
Cc1ccc(NCCN(C)CC(C)O)c2c(=O)c3ccccc3sc12 (stereo not given)	13.5%
CN1C(=S)N(C)C2C1NN=C1SC(c3ccccc3)=CC(=O)N12 (stereo not given)	62.9%
Cc1ccc2[nH]cc(-c3nc(-c4cn(C)c5ncccc45)cs3)c2c1	-0.335% (active)
